Measured values as given in the supplement of paper PMC11732987, “Enantioselective OTUD7B fragment discovery through chemoproteomics screening and high-throughput optimisation” (Communications Chemistry, 2025).

How the values were obtained:
Assay in all cases: log2 ratio of Biotin-Ahx-Ub-VS probe labelling (fragment/DMSO); higher = less target engagement (more negative = stronger competition), active = hit call of the paper (q ≤ 0.05, log2 ratio ≤ -1)
Details in all cases: compound concentration: 200 uM; treatment time: 3 h
[1] = molecular target: USP34 (UniProt Q70CQ2)
Summary of the method: (§1)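 Labelled DUBs from HEK293T lysate were NeutrAvidin-enriched, digested with LysC and trypsin, and run by diaPASEF LC-MS/MS. Before that, each 495 µg sample in Tris/CHAPS/IGEPAL buffer with protease inhibitors was treated in triplicate with fragment at 200 µM or vehicle for 3 h, then with Biotin-Ahx-Ub-VS at 0.5 µM final for 1 h. Values are average log2 ratios of fragment over vehicle by unpaired t-test, based on global-median-normalised Spectronaut label-free quantities from proteins with ≥2 unique peptides.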

[2] = molecular target: T1, USP36 (UniProt Q9P275)
T1 sequence (whole entry): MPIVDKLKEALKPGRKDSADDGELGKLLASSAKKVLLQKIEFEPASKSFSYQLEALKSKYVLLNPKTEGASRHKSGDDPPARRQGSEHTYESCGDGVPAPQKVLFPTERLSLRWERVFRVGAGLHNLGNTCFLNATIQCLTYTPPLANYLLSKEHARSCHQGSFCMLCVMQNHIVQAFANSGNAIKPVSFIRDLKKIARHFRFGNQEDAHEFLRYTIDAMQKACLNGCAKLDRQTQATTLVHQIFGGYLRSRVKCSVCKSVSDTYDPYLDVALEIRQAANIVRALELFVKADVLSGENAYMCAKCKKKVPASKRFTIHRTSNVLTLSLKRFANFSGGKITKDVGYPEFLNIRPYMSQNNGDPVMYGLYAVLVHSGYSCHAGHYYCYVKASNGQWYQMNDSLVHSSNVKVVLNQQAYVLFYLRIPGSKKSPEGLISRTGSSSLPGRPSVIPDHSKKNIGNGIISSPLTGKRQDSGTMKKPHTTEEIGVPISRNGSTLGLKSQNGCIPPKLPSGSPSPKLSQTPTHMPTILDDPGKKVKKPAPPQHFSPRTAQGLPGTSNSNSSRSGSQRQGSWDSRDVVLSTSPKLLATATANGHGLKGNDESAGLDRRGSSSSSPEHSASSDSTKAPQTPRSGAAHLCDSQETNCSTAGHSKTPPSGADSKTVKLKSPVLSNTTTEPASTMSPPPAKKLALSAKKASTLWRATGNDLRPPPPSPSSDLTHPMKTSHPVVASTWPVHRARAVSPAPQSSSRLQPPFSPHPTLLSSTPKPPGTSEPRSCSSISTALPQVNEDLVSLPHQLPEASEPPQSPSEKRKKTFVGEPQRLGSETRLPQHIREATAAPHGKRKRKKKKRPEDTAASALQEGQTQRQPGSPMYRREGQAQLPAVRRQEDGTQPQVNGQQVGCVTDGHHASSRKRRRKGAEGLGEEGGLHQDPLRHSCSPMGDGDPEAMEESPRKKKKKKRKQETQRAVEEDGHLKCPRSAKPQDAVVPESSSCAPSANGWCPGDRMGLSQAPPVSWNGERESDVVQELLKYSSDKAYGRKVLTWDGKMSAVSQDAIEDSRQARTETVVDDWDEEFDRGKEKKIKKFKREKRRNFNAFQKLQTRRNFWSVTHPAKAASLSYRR
Summary of the method: as §1

[3] = molecular target: T2, USP38 (UniProt Q8NB14)
T2 sequence (whole entry): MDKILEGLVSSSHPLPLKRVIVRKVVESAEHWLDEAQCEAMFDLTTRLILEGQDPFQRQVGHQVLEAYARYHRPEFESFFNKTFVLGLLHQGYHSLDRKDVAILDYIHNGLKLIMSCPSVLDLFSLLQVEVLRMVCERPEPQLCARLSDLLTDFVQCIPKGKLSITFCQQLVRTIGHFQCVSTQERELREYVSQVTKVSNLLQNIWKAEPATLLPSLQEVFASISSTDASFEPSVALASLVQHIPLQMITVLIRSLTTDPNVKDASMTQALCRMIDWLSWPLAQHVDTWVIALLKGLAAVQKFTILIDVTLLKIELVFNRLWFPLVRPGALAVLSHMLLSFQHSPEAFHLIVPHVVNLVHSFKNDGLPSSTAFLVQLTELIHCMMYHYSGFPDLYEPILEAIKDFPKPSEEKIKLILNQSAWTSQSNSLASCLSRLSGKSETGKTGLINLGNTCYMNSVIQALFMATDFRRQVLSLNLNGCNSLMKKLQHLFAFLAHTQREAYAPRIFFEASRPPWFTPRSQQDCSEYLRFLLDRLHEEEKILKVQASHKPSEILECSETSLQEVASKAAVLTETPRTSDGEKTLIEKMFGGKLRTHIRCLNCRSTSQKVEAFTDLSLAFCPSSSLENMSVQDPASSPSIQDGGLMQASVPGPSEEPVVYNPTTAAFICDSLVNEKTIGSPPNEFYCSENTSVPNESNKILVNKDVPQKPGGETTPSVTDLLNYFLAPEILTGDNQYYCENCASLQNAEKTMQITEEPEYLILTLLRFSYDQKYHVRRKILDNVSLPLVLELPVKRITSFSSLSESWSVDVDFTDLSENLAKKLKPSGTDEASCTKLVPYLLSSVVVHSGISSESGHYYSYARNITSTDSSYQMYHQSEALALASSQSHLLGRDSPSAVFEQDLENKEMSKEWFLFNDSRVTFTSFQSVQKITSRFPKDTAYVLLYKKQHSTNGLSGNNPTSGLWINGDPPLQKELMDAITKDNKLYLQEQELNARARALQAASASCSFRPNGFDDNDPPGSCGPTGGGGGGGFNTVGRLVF
Summary of the method: as §1

[4] = molecular target: T3, USP39 (UniProt Q53GS9)
T3 sequence (whole entry): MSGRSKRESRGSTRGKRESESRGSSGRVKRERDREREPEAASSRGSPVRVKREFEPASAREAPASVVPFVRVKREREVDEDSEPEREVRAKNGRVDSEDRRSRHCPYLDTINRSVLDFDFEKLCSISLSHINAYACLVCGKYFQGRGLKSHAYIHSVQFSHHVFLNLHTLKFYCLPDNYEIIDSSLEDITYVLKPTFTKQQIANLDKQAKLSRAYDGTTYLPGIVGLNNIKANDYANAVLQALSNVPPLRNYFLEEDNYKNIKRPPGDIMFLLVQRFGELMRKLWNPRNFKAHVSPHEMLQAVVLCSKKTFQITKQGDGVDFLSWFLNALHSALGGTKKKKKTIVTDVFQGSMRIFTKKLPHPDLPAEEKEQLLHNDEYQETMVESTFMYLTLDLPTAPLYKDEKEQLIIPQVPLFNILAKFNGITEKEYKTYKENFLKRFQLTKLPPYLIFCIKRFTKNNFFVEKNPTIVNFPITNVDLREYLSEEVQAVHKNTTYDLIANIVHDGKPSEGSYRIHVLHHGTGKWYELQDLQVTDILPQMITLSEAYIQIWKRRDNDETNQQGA
Summary of the method: as §1

[5] = molecular target: T4, USP4 (UniProt Q13107)
T4 sequence (whole entry): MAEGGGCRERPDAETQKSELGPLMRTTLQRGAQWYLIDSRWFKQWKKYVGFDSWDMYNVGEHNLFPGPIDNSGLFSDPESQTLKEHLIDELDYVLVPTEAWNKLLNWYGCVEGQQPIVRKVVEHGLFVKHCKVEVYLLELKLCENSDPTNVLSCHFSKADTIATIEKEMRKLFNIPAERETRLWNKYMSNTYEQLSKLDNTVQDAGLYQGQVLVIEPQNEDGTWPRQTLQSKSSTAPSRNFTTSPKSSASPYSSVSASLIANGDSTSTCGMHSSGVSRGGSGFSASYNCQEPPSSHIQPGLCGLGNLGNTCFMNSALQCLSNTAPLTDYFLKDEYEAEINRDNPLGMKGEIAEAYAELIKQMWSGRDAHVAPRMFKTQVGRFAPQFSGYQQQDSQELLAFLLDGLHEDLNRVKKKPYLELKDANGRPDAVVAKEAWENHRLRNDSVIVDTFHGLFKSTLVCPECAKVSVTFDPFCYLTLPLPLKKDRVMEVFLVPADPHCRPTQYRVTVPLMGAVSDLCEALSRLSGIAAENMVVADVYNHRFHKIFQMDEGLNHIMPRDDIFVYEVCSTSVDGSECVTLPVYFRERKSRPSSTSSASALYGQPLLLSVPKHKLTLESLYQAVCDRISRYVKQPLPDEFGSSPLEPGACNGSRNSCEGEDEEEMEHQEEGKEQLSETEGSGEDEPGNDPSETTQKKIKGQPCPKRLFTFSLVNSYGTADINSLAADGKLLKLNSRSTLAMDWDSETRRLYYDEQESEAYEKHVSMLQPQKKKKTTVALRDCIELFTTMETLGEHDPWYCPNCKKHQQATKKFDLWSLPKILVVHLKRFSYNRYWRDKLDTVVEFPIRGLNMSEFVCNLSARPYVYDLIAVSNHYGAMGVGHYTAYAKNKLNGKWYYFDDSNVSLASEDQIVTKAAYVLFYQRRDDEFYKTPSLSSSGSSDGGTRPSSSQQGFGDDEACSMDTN
Summary of the method: as §1

Measured: log2 ratio of Biotin-Ahx-Ub-VS probe labelling

USP34, sequence (Q70CQ2 whole entry, the tested form may be a part): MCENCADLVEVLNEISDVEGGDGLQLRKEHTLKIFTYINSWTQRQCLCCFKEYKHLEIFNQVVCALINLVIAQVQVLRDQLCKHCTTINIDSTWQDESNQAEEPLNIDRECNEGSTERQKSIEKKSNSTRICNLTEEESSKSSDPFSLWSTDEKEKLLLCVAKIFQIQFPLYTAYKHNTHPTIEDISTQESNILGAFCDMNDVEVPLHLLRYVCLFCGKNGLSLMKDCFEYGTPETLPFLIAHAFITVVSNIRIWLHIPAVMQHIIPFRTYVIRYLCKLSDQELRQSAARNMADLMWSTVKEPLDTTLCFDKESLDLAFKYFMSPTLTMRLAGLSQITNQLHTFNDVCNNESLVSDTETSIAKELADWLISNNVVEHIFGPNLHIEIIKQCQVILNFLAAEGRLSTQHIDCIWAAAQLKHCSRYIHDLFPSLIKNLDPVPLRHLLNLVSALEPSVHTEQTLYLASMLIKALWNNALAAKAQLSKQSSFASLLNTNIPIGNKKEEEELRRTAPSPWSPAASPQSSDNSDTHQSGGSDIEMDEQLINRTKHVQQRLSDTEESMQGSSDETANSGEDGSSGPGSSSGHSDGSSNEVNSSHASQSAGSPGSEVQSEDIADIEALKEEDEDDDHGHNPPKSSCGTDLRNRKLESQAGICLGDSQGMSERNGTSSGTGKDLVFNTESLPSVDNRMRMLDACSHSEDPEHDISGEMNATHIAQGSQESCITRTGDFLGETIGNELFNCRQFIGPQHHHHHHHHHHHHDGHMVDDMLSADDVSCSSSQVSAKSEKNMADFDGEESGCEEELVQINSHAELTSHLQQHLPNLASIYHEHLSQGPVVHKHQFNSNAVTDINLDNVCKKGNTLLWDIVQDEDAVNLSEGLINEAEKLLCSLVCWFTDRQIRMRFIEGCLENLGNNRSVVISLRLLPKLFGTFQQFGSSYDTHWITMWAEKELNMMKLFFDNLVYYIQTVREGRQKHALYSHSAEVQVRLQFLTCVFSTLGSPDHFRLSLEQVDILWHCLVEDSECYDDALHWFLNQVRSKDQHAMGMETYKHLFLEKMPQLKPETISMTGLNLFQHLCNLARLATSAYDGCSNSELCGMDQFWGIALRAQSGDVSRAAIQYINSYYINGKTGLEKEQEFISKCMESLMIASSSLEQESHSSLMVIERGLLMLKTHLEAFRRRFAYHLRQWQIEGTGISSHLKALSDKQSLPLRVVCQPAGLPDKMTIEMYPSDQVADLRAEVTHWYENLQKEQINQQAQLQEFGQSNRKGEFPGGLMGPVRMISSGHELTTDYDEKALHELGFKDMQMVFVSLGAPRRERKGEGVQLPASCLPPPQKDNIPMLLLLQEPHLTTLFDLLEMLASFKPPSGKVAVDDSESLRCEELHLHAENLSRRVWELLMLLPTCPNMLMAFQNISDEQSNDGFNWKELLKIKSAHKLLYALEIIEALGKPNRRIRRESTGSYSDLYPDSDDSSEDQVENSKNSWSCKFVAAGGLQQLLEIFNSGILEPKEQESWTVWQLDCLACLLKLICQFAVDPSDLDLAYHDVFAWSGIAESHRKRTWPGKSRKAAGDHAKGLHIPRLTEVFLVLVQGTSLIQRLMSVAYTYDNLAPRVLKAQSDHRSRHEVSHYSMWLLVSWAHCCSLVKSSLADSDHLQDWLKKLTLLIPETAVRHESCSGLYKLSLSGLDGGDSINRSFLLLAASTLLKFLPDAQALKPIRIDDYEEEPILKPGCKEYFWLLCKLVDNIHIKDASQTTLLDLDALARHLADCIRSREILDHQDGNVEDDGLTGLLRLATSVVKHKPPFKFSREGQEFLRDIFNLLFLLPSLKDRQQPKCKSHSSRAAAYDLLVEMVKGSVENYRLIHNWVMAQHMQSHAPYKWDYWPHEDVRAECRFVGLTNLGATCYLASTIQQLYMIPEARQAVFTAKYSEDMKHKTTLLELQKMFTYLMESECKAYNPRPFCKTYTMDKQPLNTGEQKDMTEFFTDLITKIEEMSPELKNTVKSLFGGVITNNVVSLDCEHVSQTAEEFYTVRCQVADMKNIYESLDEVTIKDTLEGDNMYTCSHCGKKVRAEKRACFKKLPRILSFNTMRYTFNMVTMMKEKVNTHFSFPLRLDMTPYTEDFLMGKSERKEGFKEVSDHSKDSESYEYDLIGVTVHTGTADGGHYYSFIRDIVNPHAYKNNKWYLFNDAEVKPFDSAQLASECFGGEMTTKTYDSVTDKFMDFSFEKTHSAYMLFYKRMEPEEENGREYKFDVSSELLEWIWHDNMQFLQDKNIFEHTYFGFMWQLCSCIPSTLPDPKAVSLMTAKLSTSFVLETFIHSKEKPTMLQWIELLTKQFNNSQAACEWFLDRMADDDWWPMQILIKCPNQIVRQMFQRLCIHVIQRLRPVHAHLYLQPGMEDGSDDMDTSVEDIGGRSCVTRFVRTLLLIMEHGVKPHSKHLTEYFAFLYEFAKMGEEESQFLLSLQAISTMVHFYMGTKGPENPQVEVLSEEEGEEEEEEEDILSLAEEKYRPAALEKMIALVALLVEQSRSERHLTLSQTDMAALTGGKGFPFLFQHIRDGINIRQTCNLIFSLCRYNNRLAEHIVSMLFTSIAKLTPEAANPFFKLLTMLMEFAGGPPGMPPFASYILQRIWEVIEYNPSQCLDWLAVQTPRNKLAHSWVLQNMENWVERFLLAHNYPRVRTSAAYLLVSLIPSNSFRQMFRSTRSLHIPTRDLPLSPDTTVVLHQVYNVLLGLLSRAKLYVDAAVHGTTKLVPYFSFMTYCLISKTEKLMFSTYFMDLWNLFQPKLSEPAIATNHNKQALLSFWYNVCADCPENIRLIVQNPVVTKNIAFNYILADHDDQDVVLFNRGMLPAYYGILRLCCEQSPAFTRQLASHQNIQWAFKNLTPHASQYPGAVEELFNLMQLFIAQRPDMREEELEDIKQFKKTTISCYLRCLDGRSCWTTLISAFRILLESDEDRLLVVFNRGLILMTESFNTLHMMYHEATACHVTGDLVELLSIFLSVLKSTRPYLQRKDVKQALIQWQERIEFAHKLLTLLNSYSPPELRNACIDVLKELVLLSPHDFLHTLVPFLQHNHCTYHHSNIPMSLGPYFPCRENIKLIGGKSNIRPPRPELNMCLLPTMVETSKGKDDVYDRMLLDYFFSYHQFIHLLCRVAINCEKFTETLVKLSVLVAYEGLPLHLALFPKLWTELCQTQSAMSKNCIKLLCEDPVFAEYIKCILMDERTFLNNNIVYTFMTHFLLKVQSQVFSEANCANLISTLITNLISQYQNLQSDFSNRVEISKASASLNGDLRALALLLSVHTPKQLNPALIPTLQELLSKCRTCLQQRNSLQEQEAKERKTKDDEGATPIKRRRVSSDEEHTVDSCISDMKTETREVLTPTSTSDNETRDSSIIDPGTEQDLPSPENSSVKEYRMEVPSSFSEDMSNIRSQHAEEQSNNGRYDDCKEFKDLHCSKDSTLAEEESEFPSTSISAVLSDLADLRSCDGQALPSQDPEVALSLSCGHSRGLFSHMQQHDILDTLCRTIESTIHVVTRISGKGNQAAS

N#Cc1ccc(CNC(=O)CCl)cc1
inactive: [1] -0.0142 | [2] 0.0698 | [3] -0.0952 | [4] 0.191 | [5] -0.0634
